In PubChem BioAssay:
Active and inactive are the calls of the source.

Columns and labels:
[1] = compounds binding Alexa647 anti-His antibody – biochemical, small-molecule microarray, 635 nm fluorescence, artefact control for SMM control protein annotation, primary screen (AID 1128); details: higher = more signal;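 note: score merges feature fluorescence with signal-to-noise for each printed compound spot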
[2] = tested on: Human papillomavirus type 1a E7 protein (residues 1-88); experiment: HPV1a E7 small-molecule binders, primary screen, biochemical, small-molecule microarray, residues 1-88, 635 nm (AID 1129); details: small-molecule microarray binding, fluorescence 635 nm; higher = more signal
[3] = molecular target: Focal adhesion kinase 1 (Homo sapiens) (UniProt Q05397); experiment: PTK2 protein binding on printed compound slides – biochemical, small-molecule microarray, 635/667 nm fluorescence, BSA, DTT, primary screen (AID 1130); details: 635 nm fluorescence, higher = more signal;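 note: composite of spot emission at 667 nm and signal to noise over triplicate slides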
Chain of Focal adhesion kinase 1 (Homo sapiens) (Q05397 whole entry, looked up): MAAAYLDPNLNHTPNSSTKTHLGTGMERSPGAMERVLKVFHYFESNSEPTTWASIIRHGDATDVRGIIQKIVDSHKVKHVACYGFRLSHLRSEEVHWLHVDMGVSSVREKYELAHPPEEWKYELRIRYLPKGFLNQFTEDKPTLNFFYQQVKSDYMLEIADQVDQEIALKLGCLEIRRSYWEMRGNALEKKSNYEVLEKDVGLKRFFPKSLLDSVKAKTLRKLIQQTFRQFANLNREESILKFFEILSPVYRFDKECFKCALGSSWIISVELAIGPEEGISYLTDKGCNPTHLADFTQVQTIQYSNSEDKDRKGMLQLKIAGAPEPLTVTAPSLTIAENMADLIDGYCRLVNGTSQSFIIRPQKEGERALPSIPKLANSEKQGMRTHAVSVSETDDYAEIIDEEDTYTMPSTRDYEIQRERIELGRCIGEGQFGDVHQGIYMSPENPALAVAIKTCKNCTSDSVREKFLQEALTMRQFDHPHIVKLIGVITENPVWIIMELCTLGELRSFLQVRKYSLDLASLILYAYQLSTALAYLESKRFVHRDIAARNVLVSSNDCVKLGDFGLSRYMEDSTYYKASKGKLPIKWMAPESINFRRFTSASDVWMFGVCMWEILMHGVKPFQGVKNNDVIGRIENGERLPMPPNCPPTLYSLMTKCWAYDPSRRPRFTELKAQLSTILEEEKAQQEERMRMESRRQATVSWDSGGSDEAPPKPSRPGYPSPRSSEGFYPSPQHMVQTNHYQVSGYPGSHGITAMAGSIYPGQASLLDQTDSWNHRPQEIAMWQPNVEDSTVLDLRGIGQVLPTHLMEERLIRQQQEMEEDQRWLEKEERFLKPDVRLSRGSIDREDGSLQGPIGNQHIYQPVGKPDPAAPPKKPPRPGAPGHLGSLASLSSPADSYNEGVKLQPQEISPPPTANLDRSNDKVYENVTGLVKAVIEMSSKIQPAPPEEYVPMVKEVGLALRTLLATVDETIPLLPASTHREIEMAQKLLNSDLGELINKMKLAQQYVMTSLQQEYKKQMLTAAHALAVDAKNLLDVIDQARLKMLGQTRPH

[4] = tested on: Fibrinogen (Alexa647-labelled); experiment: Alexa647-fibrinogen binding to printed small molecules – biochemical, small-molecule microarray, 635/667 nm fluorescence, artefact control for SMM control-protein annotation, profiling panel (AID 1131); details: fibrinogen-A647 binding fluorescence, higher = more signal;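 note: z-score merges 667 nm fluorescence with per-spot signal-to-noise over triplicate slides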
[5] = molecular target: Follistatin (Homo sapiens) (UniProt P19883); experiment: FST protein binding to printed compounds – biochemical, small-molecule microarray, 635/667 nm fluorescence, primary screen (AID 1132); details: 635 nm fluorescence, higher = more signal
Chain of Follistatin (Homo sapiens) (P19883 whole entry, looked up): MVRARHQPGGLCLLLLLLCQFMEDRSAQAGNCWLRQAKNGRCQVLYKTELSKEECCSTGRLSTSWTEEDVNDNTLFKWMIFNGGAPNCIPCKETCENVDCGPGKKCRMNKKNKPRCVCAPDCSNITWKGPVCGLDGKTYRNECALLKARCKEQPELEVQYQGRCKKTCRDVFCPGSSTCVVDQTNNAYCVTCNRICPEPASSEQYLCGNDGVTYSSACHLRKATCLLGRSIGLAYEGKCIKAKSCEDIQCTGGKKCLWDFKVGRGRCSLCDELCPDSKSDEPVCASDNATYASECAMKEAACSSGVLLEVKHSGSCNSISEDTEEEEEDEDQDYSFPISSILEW

[6] = molecular target: Fibroblast growth factor 2 (Homo sapiens) (UniProt P09038); experiment: basic fibroblast growth factor binding to printed compounds – biochemical, small-molecule microarray, 635/667 nm fluorescence, primary screen (AID 1133); details: FGF2, fluorescence 635/667, higher = more signal
Chain of Fibroblast growth factor 2 (Homo sapiens) (P09038 whole entry, looked up): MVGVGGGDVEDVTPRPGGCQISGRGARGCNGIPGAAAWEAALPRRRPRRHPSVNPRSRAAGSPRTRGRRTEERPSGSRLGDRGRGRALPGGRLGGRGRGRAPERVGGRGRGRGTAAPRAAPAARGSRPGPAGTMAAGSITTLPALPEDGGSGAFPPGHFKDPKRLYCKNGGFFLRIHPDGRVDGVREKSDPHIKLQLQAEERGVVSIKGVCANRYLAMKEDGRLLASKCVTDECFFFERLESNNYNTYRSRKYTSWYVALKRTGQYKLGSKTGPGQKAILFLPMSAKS

[7] = JC-1 mitochondrial potential readout, lung cancer cells – cell-based, A549, JC-1 fluorescence, basal, 24 h, 100 nL, profiling panel (AID 1138); details: higher = more signal;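 note: A549 lung adenocarcinoma cells under basal conditions with no added stimulus; test concentration not given here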
Lefty1 = Lefty1 protein binding to printed compounds – biochemical, small-molecule microarray, 635/667 nm fluorescence, primary screen (AID 1139); details: fluorescence 635/667, higher = more signal
[8] = tested on: wheat germ agglutinin (Triticum aestivum), Alexa647-labelled; experiment: Alexa647-WGA lectin binding to printed small molecules – biochemical, small-molecule microarray, 635/667 nm fluorescence, artefact control for SMM control-protein annotation, profiling panel (AID 1140); details: WGA-A647 binding, 635 nm fluorescence, higher = more signal;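 note: score merges 667 nm feature emission with signal to noise over triplicate slides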
[9] = molecular target: Luciferin 4-monooxygenase (Photinus pyralis) (UniProt P08659); experiment: inhibition of purified Photinus pyralis luciferase – biochemical, luminescence, purified enzyme, 2006 set, primary screen (AID 1141); details: purified firefly luciferase, SteadyGlo luminescence, 30 min; higher = more signal, called active from +8 up or from −8 down;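 note: cell-free assay with purified firefly luciferase at 100 ng per well in PBS; test concentration not given here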
Chain of Luciferin 4-monooxygenase (Photinus pyralis) (P08659 whole entry, looked up): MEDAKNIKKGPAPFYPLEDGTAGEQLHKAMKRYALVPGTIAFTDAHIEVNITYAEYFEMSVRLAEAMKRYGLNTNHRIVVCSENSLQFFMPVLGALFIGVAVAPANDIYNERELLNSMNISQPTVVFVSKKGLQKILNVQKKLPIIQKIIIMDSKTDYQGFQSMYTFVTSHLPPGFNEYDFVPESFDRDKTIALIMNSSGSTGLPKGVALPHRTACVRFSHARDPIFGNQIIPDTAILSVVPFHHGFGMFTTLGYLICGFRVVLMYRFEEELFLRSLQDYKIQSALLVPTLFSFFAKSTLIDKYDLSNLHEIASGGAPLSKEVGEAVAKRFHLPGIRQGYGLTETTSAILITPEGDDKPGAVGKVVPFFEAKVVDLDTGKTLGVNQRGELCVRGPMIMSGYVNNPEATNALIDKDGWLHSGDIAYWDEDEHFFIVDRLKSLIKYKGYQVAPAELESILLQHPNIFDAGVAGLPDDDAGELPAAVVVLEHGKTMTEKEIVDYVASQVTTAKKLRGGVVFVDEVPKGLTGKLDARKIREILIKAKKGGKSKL

Row | Compound | composite z-score [1] | composite z-score [2] | composite z-score [3] | composite z-score [4] | composite z-score [5] | composite z-score [6] | z-score [7] | composite z-score (Lefty1) | composite z-score [8] | z-score [9]
1 | C[C@@H]1C=CCC(=O)OC[C@H](C)C(=O)OC[C@H]2O[C@H]1C=C[C@H]2O | -0.31 | -0.307 | -0.174 | 0.303 | 0.208 | 0.577 | 0.328 | 0.781 | 0.59 | -1.1 (inactive)
2 | CO[C@H]1O[C@H](CO)[C@@H](OC(=O)Nc2ccc3c(c2)OCO3)[C@H](OC(=O)Nc2ccccc2-c2ccccc2)[C@@H]1OC(=O)Nc1ccccc1-c1ccccc1 | 1.84 | 1.18 | 0.195 | 0.987 | 1.14 | 1.68 | -0.604 | 0.186 | 1 | -0.485 (inactive)
3 | CC(C)CON=C1C[C@@H](O)[C@@H](O)[C@@H]2[C@@H]3C(=O)N(Cc4ccccc4)C(=O)[C@@H]3CC[C@@H]12 | 0.705 | 0.633 | 0.528 | -0.598 | -0.163 | 0.239 | -0.762 | 0.516 | 0.0615 | 1.12 (inactive)
4 | c1ccc(C2NCCc3c2[nH]c2ccccc32)cc1 (stereo not given) | 0.191 | -0.805 | -0.0707 | -1.82 | 0.236 | 0.737 | -0.104 | 0.588 | 0.466 | 0.495 (inactive)
5 | CC(CCC(=O)OC[C@H]1O[C@H](C#Cc2ccccc2)C=C[C@@H]1Oc1ccc(C)cc1)=NO[C@@H](C)c1cn([C@H](CO)Cc2ccccc2)nn1 | 1.35 | 0.0769 | 0.0915 | 0.716 | 0.335 | 0.61 | -0.97 | 0.393 | 0.587 | 0.991 (inactive)
6 | COc1ccccc1CN1C(=O)c2ccccc2[C@@]2(Cc3ccccc3N(C(C)C)C2=O)[C@@H]1c1ccc(CO)cc1 | -0.166 | -0.263 | -0.0604 | -0.586 | -0.13 | -0.609 | 0.427 | -0.404 | 0.57 | -1.08 (inactive)
7 | COC(=O)CC=C[C@@H](C)[C@H](OC)c1ccccc1Br | -0.457 | 0.0434 | -0.0378 | -0.47 | 0.209 | 0.182 | 0.688 | 0.0835 | -0.602 | -0.384 (inactive)
8 | CC(CCC(=O)OC[C@H]1O[C@H](C#Cc2ccccc2)C=C[C@@H]1Oc1ccc(C)cc1)=NOC[C@@H](O)[C@H]1O[C@@H]2OC(C)(C)O[C@@H]2[C@H]1O | 0.418 | -0.106 | 0.0116 | -0.38 | -0.382 | -0.448 | 0.343 | 0.131 | -0.604 | 0.29 (inactive)
9 | CCOC(=O)[C@H](CC(C)C)NC(=O)CCC1CC(OC(=O)NCCc2ccc(F)cc2)CC2(CCCC(COC(=O)NCc3ccccc3)O2)O1 (stereo not given in full) | 0.49 | 1.17 | 0.212 | 0.538 | 0.693 | 0.936 | -0.692 | 1.04 | 0.422 | 0.629 (inactive)
10 | COCCOC(=O)N1C(=O)[C@@]2(c3ccccc31)[C@H](C(N)=O)[C@H]1C(=O)O[C@H](c3ccccc3)[C@H](c3ccccc3)N1[C@@H]2c1ccccc1OCCO | 2.57 | 1.08 | 0.29 | 0.882 | 1.3 | 0.894 | 0.431 | 0.533 | 0.98 | -1.25 (inactive)
11 | O=C1[C@H]2[C@H]3[C@H](O)[C@H](O)CC(=NOCc4ccccc4)[C@H]3CC[C@H]2C(=O)N1c1ccc(F)cc1F | 0.492 | -0.0368 | 0.145 | -0.898 | -0.273 | 0.0342 | -0.206 | -0.0947 | 0.146 | 0.522 (inactive)
12 | CCOC(=O)NN=C1C[C@@H](O)[C@@H](O)[C@@H]2[C@@H]3C(=O)N(C4CCCCC4)C(=O)[C@@H]3CC[C@H]12 | 0.0946 | 0.832 | 0.25 | 0.657 | 0.061 | 0.0615 | -1.13 | 0.78 | 0.395 | 0.63 (inactive)
13 | CCOC(=O)CCN1C(=O)[C@H]2[C@H]3[C@H](O)[C@H](O)CC(=NNC(=O)OCc4ccc(OC)cc4)[C@@H]3CC[C@H]2C1=O | -0.0498 | 0.842 | 0.215 | 0.367 | 0.541 | 0.474 | 0.385 | 0.833 | 0.985 | 0.666 (inactive)
14 | CCN1C(=O)[C@H]2[C@H]3[C@H](O)[C@H](O)CC(=NOCc4ccccc4)[C@@H]3CC[C@H]2C1=O | 0.119 | 0.65 | -0.0096 | 0.306 | 0.276 | 0.232 | 1.89 | 0.538 | 0.0953 | -1.23 (inactive)
15 | C#CCCCON=C1C[C@@H](O)[C@@H](O)[C@@H]2[C@@H]3C(=O)N(CCC(=O)OCC)C(=O)[C@@H]3CC[C@@H]12 | -0.264 | -0.0592 | 0.934 | 0.211 | -1.11 | -0.823 | -0.139 | -0.655 | 0.662 | 0.224 (inactive)
16 | CCOC(=O)NN=C1C[C@@H](O)[C@@H](O)[C@@H]2[C@@H]3C(=O)N(C4CCCCC4)C(=O)[C@@H]3CC[C@@H]12 | 0.327 | -0.18 | 0.287 | 0.5 | 0.267 | 0.365 | 0.497 | 0.319 | 0.0034 | -0.182 (inactive)
17 | COC(=O)[C@@]1(Cc2ccc(OC)cc2)[C@H]2c3cc(C(=O)N4CCCC4)n(Cc4cc(F)c(F)c(F)c4)c3C[C@H]2CN1C(=O)c1ccccc1 | 2.21 | 1.26 | 0.59 | 1.02 | 1.19 | -0.149 | 0.649 | -0.551 | 1.31 | 1.95 (inactive)
